Assay results taken from PubChem BioAssay (NCATS).
Records with an inconclusive call do not appear. Activity calls are given as the source filed them. The call rests on the fitted dose curve; in most records, active means well fitted inhibition curve with a large enough effect; inconclusive means small, poorly fitted or top-dose-only effect; inactive means flat fitted curve, though single readings scatter.

Tests used:
CRL-7250 = normal cell line; assay: Cytotoxic Profiling of Annotated Libraries Using Quantitative High-Throughput Screening (AID 1296008); details: Five cell lines viability, CellTiter-Glo ATP luminescence, 48-72 h; active compounds read low; on max response: on the % scale 0 is the no-effect control and ±100 the full control effect
Procedure, shortened: (§1)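 Cytotoxicity was measured as CellTiter-Glo ATP luminescence, read after 10 min at room temperature. Compound treatment of the cells lasted 48 or 72 hr at 37 degrees Celsius in a qHTS format.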

HEK293 = assay: as above; details: Five cell lines viability, CellTiter-Glo ATP luminescence, 48-72 h; active compounds read low
Procedure, shortened: as §1

HaCat [1] = assay: as above; details: Five cell lines viability, CellTiter-Glo ATP luminescence, 48-72 h; active compounds read low
Procedure, shortened: as §1

KB-3-1 = assay: as above; details: Five cell lines viability, CellTiter-Glo ATP luminescence, 48-72 h, active compounds read low
Procedure, shortened: as §1

NIH3T3 = assay: as above; details: Five cell lines viability, CellTiter-Glo ATP luminescence, 48-72 h; active compounds read low
Procedure, shortened: as §1

HACAT [2] = assay: qHTS assay to identify novel small-molecules to repurpose for Merkel cell carcinoma treatment (AID 1296009); details: MCC and control cell lines, CellTiter-Glo viability, 72 h; at 44.8 µM (top of the series) unless noted
Procedure, shortened: (§2)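 72 hr, 37 degree celsius; NPC 8-pt / MIPE 11-pt dose response; compound pinned in DMSO; CellTiter-Glo, 10 min RT, luminescence; normalized to no-cell and DMSO controls.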

MCC-13 = assay: as above; details: MCC and control cell lines, CellTiter-Glo viability, 72 h; series mostly up to 46 µM
Procedure, shortened: as §2

MCC-26 = assay: as above; details: MCC and control cell lines, CellTiter-Glo viability, 72 h; series mostly up to 46 µM
Procedure, shortened: as §2

MKL-1 = assay: as above; details: MCC and control cell lines, CellTiter-Glo viability, 72 h; series mostly up to 46 µM
Procedure, shortened: as §2

P94_40 = assay: qHTS profiling for inhibitors of Plasmodium falciparum proliferation (AID 504749);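 further: 0% = DMSO vehicle and full inhibition = artemisinin control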; details: P. falciparum in erythrocytes, SYBR Green DNA, 72 h; series mostly up to 28.7 µM
Procedure, shortened: (§3)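 Infected RBCs, 0.3% parasitemia/2.5% Hct final; cpd 72 h, 37 C, 5% CO2; lysis buffer with saponin/triton/SYBR Green I, o/n RT dark; FI 485/535; norm. to artemisinin (0.29 uM) and DMSO.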

PAD = assay: as above; details: P. falciparum in erythrocytes, SYBR Green DNA, 72 h; series mostly up to 28.7 µM
Procedure, shortened: as §3

PC15 = assay: as above; details: P. falciparum in erythrocytes, SYBR Green DNA, 72 h; series mostly up to 28.7 µM
Procedure, shortened: as §3

PC26 = assay: as above; details: P. falciparum in erythrocytes, SYBR Green DNA, 72 h; series mostly up to 28.7 µM
Procedure, shortened: as §3

PC49 = assay: as above; details: P. falciparum in erythrocytes, SYBR Green DNA, 72 h; series mostly up to 28.7 µM
Procedure, shortened: as §3

SC27B = assay: as above; details: P. falciparum in erythrocytes, SYBR Green DNA, 72 h; series mostly up to 28.7 µM
Procedure, shortened: as §3

TAB109 = assay: as above; details: P. falciparum in erythrocytes, SYBR Green DNA, 72 h; series mostly up to 28.7 µM
Procedure, shortened: as §3

TAB113 = assay: as above; details: P. falciparum in erythrocytes, SYBR Green DNA, 72 h; series mostly up to 28.7 µM
Procedure, shortened: as §3

TAB165 = assay: as above; details: P. falciparum in erythrocytes, SYBR Green DNA, 72 h; series mostly up to 28.7 µM
Procedure, shortened: as §3

W2 = assay: as above; details: P. falciparum in erythrocytes, SYBR Green DNA, 72 h; series mostly up to 28.7 µM
Procedure, shortened: as §3
Further: nearly all actives have a fitted effect of over 60% in size.

NC(=O)NC1NC(=O)NC1=O (stereo not given)
inactive: outcome (CRL-7250) | max response (HEK293) -3.84% | outcome (HaCat [1]) | max response (KB-3-1) -5.62% | outcome (NIH3T3) | outcome (HACAT [2]) | outcome (MCC-13) | outcome (MCC-26) | outcome (MKL-1)

Cc1ccc2c(c1)c1c3n2CCNC3CCC1 (stereo not given)
inactive: max response (CRL-7250) -2.33% | max response (HEK293) -1.48% | outcome (HaCat [1]) | max response (KB-3-1) -0.231% | max response (NIH3T3) -0.828% | outcome (HACAT [2]) | outcome (MCC-13) | outcome (MCC-26) | outcome (MKL-1)

Cc1ccc(C(C)C)c(O)c1
inactive: Potency (P94_40) | Potency (PAD) | Potency (PC15) | Potency (PC26) | Potency (PC49) | Potency (SC27B) | Potency (TAB109) | Potency (TAB113) | Potency (TAB165) | Potency (W2) | outcome (CRL-7250) | max response (HEK293) 3.73% | outcome (HaCat [1]) | max response (KB-3-1) 18.3% | max response (NIH3T3) 0.329% | outcome (HACAT [2]) | outcome (MCC-13) | outcome (MCC-26) | outcome (MKL-1)

NS(=O)(=O)c1ccc(NC(=O)CCC(=O)O)cc1
inactive: Potency (P94_40) | Potency (PAD) | Potency (PC15) | Potency (PC26) | Potency (PC49) | Potency (SC27B) | Potency (TAB109) | Potency (TAB113) | Potency (TAB165) | Potency (W2) | max response (CRL-7250) -4.29% | max response (HEK293) -0.661% | outcome (HaCat [1]) | max response (KB-3-1) -4.48% | outcome (NIH3T3) | outcome (HACAT [2]) | outcome (MCC-13) | outcome (MCC-26) | outcome (MKL-1)

NC(N)=NS(=O)(=O)c1ccc(N)cc1
inactive: Potency (P94_40) | Potency (PAD) | Potency (PC15) | Potency (PC26) | Potency (PC49) | Potency (SC27B) | Potency (TAB109) | Potency (TAB113) | Potency (TAB165) | Potency (W2) | outcome (CRL-7250) | max response (HEK293) -6.28% | outcome (HaCat [1]) | max response (KB-3-1) 15.5% | outcome (NIH3T3) | outcome (HACAT [2]) | outcome (MCC-13) | outcome (MCC-26) | outcome (MKL-1)

OCC(O)CS (stereo not given)
inactive: Potency (P94_40) | Potency (PAD) | Potency (PC15) | Potency (PC26) | Potency (PC49) | Potency (SC27B) | Potency (TAB109) | Potency (TAB113) | Potency (TAB165) | max response (CRL-7250) -11.9% | max response (HEK293) 3.48% | outcome (HaCat [1]) | max response (KB-3-1) 1.95% | max response (NIH3T3) 0.523% | outcome (HACAT [2]) | outcome (MCC-13) | outcome (MCC-26) | outcome (MKL-1)

CCCCOC(=O)c1ccc(N)cc1
inactive: Potency (P94_40) | Potency (PAD) | Potency (PC15) | Potency (PC26) | Potency (PC49) | Potency (SC27B) | Potency (TAB109) | Potency (TAB113) | Potency (TAB165) | outcome (CRL-7250) | max response (HEK293) 4.63% | outcome (HaCat [1]) | max response (KB-3-1) 0.229% | max response (NIH3T3) -6.66% | outcome (HACAT [2]) | outcome (MCC-13) | outcome (MCC-26) | outcome (MKL-1)

CN1CCN(C(=O)C2CCCCC2)CC1
inactive: Potency (P94_40) | Potency (PAD) | Potency (PC15) | Potency (PC26) | Potency (PC49) | Potency (SC27B) | Potency (TAB109) | Potency (TAB113) | Potency (TAB165) | Potency (W2) | outcome (CRL-7250) | max response (HEK293) -2.32% | outcome (HaCat [1]) | max response (KB-3-1) -4.36% | max response (NIH3T3) -7.73% | outcome (HACAT [2]) | outcome (MCC-13) | outcome (MCC-26) | outcome (MKL-1)

Cc1onc(-c2ccccc2)c1-c1ccc(S(N)(=O)=O)cc1
inactive: Potency (P94_40) | Potency (PAD) | Potency (PC15) | Potency (PC26) | Potency (PC49) | Potency (SC27B) | Potency (TAB109) | Potency (TAB113) | Potency (TAB165) | Potency (W2) | outcome (CRL-7250) | max response (HEK293) -13.2% | outcome (HaCat [1]) | max response (KB-3-1) 6.03% | outcome (NIH3T3) | outcome (HACAT [2]) | outcome (MCC-13) | outcome (MCC-26) | outcome (MKL-1)

COc1ccc(C(=O)N2CCN(CC(=O)N3CCOCC3)CC2)cc1
inactive: Potency (P94_40) | Potency (PAD) | Potency (PC15) | Potency (PC26) | Potency (PC49) | Potency (SC27B) | Potency (TAB109) | Potency (TAB113) | Potency (TAB165) | Potency (W2) | max response (CRL-7250) 3.53% | max response (HEK293) 4.6% | outcome (HaCat [1]) | max response (KB-3-1) 5.06% | outcome (NIH3T3) | outcome (HACAT [2]) | outcome (MCC-13) | outcome (MCC-26) | outcome (MKL-1)

CN1C(C)(C)CCCC1(C)C
inactive: Potency (P94_40) | Potency (PAD) | Potency (PC15) | Potency (PC26) | Potency (PC49) | Potency (SC27B) | Potency (TAB109) | Potency (TAB113) | Potency (TAB165) | Potency (W2) | max response (CRL-7250) -19.2% | max response (HEK293) -21.6% | outcome (HaCat [1]) | max response (KB-3-1) 7.25% | max response (NIH3T3) -1.07% | outcome (HACAT [2]) | outcome (MCC-13) | outcome (MCC-26) | outcome (MKL-1)

O=C(Cn1ccnc1[N+](=O)[O-])NCc1ccccc1
inactive: Potency (P94_40) | Potency (PAD) | Potency (PC15) | Potency (PC26) | Potency (PC49) | Potency (SC27B) | Potency (TAB109) | Potency (TAB113) | Potency (TAB165) | Potency (W2) | max response (CRL-7250) 0.299% | max response (HEK293) -3.43% | outcome (HaCat [1]) | max response (KB-3-1) 0.421% | max response (NIH3T3) 3.14% | outcome (HACAT [2]) | outcome (MCC-13) | outcome (MCC-26) | outcome (MKL-1)

O=C(O)COC(=O)Cc1ccccc1Nc1c(Cl)cccc1Cl
inactive: Potency (P94_40) | Potency (PAD) | Potency (PC15) | Potency (PC26) | Potency (PC49) | Potency (SC27B) | Potency (TAB109) | Potency (TAB113) | Potency (TAB165) | Potency (W2) | outcome (CRL-7250) | max response (HEK293) -1.3% | outcome (HaCat [1]) | max response (KB-3-1) 5.03% | max response (NIH3T3) 1.68% | outcome (HACAT [2]) | outcome (MCC-13) | outcome (MCC-26) | outcome (MKL-1)
